Potency data for six compounds are collected here from PubChem BioAssay AID2061320 (National Center for Advancing Translational Sciences (NCATS), 2025).

Records with an inconclusive call do not appear. Active and inactive are the calls of the source. The call rests on the fitted dose curve; in most records, active means well fitted inhibition curve with a large enough effect; inconclusive means small, poorly fitted or top-dose-only effect; inactive means flat fitted curve, though single readings scatter.

This assay can be described thus: Identification of antibody-drug conjugate (ADC) payloads which are substrates of ATP-binding cassette drug efflux transporters: ABCG2-H460-MX20 cell line. The conditions noted are these: H460-MX20 (ABCG2) viability, CellTiter-Glo, 48 h; series mostly up to 28.7 µM. The text has this:
Antibody-drug conjugates (ADCs) feature an antibody recognizing a specific protein joined to a potent toxic payload. Numerous antibody-drug conjugates have received FDA approval; however, clinical resistance arises. Resistance mechanisms include decreased expression or mutation of the antibody target, impaired payload release, or increased expression of ATP-binding cassette (ABC) efflux transporters associated with multidrug resistance. We therefore sought to characterize the interaction of ABC multidrug transporters with ADC payloads. We performed a high-throughput screen with 27 common ADC payloads using cells lines expressing ABC transporters P-glycoprotein (P-gp, encoded by ABCB1) or ABCG2 (encoded by ABCG2). Confirmatory assays were also performed using cells transfected to express P-gp, ABCG2, or MRP1 (encoded by ABCC1). Several commonly used ADC payloads were substrates of P-gp, including calicheamicin gamma1, monomethyl auristatin E, DM1, and DM4. All the pyrrolobenzodiazepines tested - SJG136, SGD-1882, SG2057, and SG3199 - were substrates of P-gp, ABCG2, and MRP1. […] These findings highlight the risk of transporter-mediated resistance with certain ADC payloads and underscore the importance of selecting payloads that evade ABC transporter recognition in future ADC development.
HEK-293 cells were transfected with empty vector (pcDNA) or vector containing the human ABCB1 (MDR-19), ABCG2 (R-5), or ABCC1 gene (MRP1) and were maintained in EMEM with 2 mg/mL G418 added to maintain transporter expression. The HeLa derivative KB-3-1 and the P-gp overexpressing KB-8-5-11 subline were maintained in DMEM; KB-8-5-11 additionally received 100 ng/mL colchicine. H460 parental cells were obtained from the Division of Cancer Treatment and Diagnosis Tumor Repository, National Cancer Institute at Frederick, MD and were cultured in RPMI. The ABCG2 expressing subline H460 MX20 was generated by selecting H460 cells in 20 nM mitoxantrone. Media in all cases was supplemented with 10% FBS and 1% penicillin-streptomycin. We explored 27 common ADC payloads, in two orthogonal, paired cell line sets-a drug selected and transfected set for each transporter--to identify substrates of the ABC transporters P-gp and ABCG2. Compounds were sourced from Levena Biopharma (San Diego, CA), Selleck Chem (Houston, TX), ChemieTek (Indianapolis, IN), or Microsource Discovery Systems (Gaylordsville, CT). Screening was performed as previously described. Briefly, cells were plated at a density of 500 cells/well in 1536 well plates with compounds added using a 1536-head pin tool (Kalypsys, San Diego CA). Cells were incubated with cytotoxic drugs and processed with CellTiter Glo reagent (Promega, Madison, WI) to determine viability after 48 hours. P-gp substrates were identified by comparing compound activity between paired sets of low-expressing (sensitive) and over-expressing (resistant) cell lines.
On the technique in general: In ATP-based viability assays light output follows the ATP content of the culture.
With `CC[C@H](C)[C@@H]1NC(=O)CNC(=O)[C@H]2Cc3c([nH]c4cc(O)ccc34)S(=O)C[C@H](NC(=O)CNC1=O)C(=O)N[C@@H](CC(N)=O)C(=O)N1C[C@H](O)C[C@H]1C(=O)N[C@@H]([C@@H](C)[C@@H](O)CO)C(=O)N2` (stereo partly specified), the Potency was 1.06 µM (active).
For `CC[C@H](C)[C@H](NC(=O)[C@H]1CCCCN1C)C(=O)N(C)[C@H](C[C@@H](OC(C)=O)c1nc(C(=O)N[C@@H](Cc2ccccc2)C[C@H](C)C(=O)O)cs1)C(C)C` the value was “inactive”.
With `CC[C@H](C)[C@@H]([C@@H](CC(=O)N1CCC[C@H]1[C@H](OC)[C@@H](C)C(=O)N[C@H](C)[C@@H](O)c1ccccc1)OC)N(C)C(=O)[C@@H](NC(=O)[C@H](C(C)C)N(C)C)C(C)C`, the Potency is 0.598 µM (active).
For `COc1cccc2c1C(=O)c1c(O)c3c(c(O)c1C2=O)C[C@@](O)(C(=O)CO)CC3OC1CC(N2CCOC(OC)C2)C(O)C(C)O1` (stereo partly specified) the value was 0.0084 µM (active).
`COc1cc2cc(C(=O)N3C[C@@H](CCl)c4c3cc(O)c3ccccc43)[nH]c2c(OC)c1OC`: the Potency is 0.0021 µM (active).
For `COc1cc2cc(c1Cl)N(C)C(=O)C[C@H](OC(=O)[C@H](C)N(C)C(=O)CCS)[C@]1(C)OC1[C@H](C)C1C[C@@](O)(NC(=O)O1)[C@H](OC)/C=C/C=C(\C)C2` (stereo partly specified) the value was 15 µM (active).
